PubChem BioAssay AID1159580 (chemical genetic matrix, 2015)
Several values for one entry are separate records, joined by “and”; a condition that tells them apart may be missing. Equal values may be shown once. About 2,000 (36%) of roughly 5,500 compounds were called active. About 18% were inconclusive and are not listed. No stated cut-off is given here; in the data, active means normalized growth mostly below about 0.91 (no sharp cut-off); inconclusive means no clear call, values can overlap the other calls; inactive means mostly above about 0.92. Some of the results follow.

Experiment: chemical genetic growth profiling, strain panel (AID 1159580);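 further: tested at 20 µM; growth read once vehicle control cultures reached saturation at 30 °C; 1 = growth at the plate median or of vehicle wells; lower values mean less growth of the strain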
Conditions: S. cerevisiae deletion strains, growth OD

Measured: normalized growth

O=c1cccc2n1C[C@H]1CNCC2C1
inactive: locus YAL021C, strain ccr4, active compounds read low 1 | locus YAL026C, strain drs2, active compounds read low 1.01 | locus YAL030W, strain snc1, active compounds read low 1.01 | locus YBL061C, strain skt5, active compounds read low 1.01 | locus YBR009C, strain hhf1, active compounds read low 0.982 | locus YBR021W, strain FUR4, active compounds read low 1.03 | locus YBR023C, strain chs3, active compounds read low 0.999 | locus YBR171W, strain sec66, active compounds read low 0.997 | locus YBR229C, strain ROT2, active compounds read low 1 | locus YBR231C, strain swc5, active compounds read low 1.02 | locus YBR279W, strain paf1, active compounds read low 1 | locus YCL011C, strain gbp2, active compounds read low 0.99 | locus YCL016C, strain dcc1, active compounds read low 0.973 | locus YCL029C, strain bik1, active compounds read low 0.985 | locus YCL061C, strain MRC1, active compounds read low 0.987 | locus YCL069W, strain vba3, active compounds read low 1 | locus YCR088W, strain abp1, active compounds read low 1 | locus YDL005C, strain med2, active compounds read low 1.01 | locus YDL035C, strain GPR1, active compounds read low 0.988 | locus YDL040C, strain nat1, active compounds read low 1.01 | locus YDL074C, strain BRE1, active compounds read low 0.984 | locus YDL101C, strain DUN1, active compounds read low 1.01 | locus YDL134C, strain PPH21, active compounds read low 1.03 | locus YDL185W, strain tfp1, active compounds read low 0.955 | locus YDL192W, strain arf1, active compounds read low 0.987 | locus YDR001C, strain nth1, active compounds read low 1.01 | locus YDR069C, strain doa4, active compounds read low 1.01 | locus YDR101C, strain arx1, active compounds read low 0.966 | locus YDR137W, strain rgp1, active compounds read low 1.02 | locus YDR150W, strain NUM1, active compounds read low 1 | locus YDR159W, strain sac3, active compounds read low 1 | locus YDR162C, strain NBP2, active compounds read low 1.01 | locus YDR195W, strain ref2 0.999 | locus YDR297W, strain sur2, active compounds read low 0.999 | locus YDR318W, strain mcm21, active compounds read low 0.996 | locus YDR334W, strain swr1, active compounds read low 0.999 | locus YDR335W, strain msn5, active compounds read low 1.01 | locus YDR388W, active compounds read low 0.992 | locus YDR392W, strain spt3, active compounds read low 0.899 | locus YDR502C, strain sam2, active compounds read low 1 | locus YEL003W, strain gim4, active compounds read low 1 | locus YEL037C, strain rad23, active compounds read low 1.01 | locus YEL061C, strain CIN8 (second series), active compounds read low 1.01 | locus YEL061C, strain CIN8, active compounds read low 1.01 | locus YER015W, strain faa2, active compounds read low 1.01 | locus YER016W, strain bim1, active compounds read low 1.01 | locus YER110C, active compounds read low 0.974 | locus YER111C, strain swi4, active compounds read low 0.985 | locus YER155C, strain BEM2 (second series), active compounds read low 0.974 | locus YER155C, strain BEM2, active compounds read low 1 | locus YER167W, strain BCK2, active compounds read low 1 | locus YFR010W, strain ubp6, active compounds read low 1.02 | locus YGL078C, strain dbp3, active compounds read low 0.982 | locus YGL086W, strain mad1, active compounds read low 0.965 | locus YGL167C, strain pmr1, active compounds read low 0.994 | locus YGL173C, strain kem1, active compounds read low 0.998 | locus YGL227W, strain vid30, active compounds read low 1.01 | locus YGL240W, strain doc1, active compounds read low 1.05 | locus YGL248W, strain PDE1, active compounds read low 1.03 | locus YGL253W, strain hxk2, active compounds read low 1.01 | locus YGR078C, strain PAC10, active compounds read low 1.03 | locus YGR135W, strain pre9, active compounds read low 1.02 | locus YGR252W, strain gcn5, active compounds read low 1.1 | locus YHR013C, strain ard1, active compounds read low 0.98 | locus YHR027C, strain rpn1, active compounds read low 1.01 | locus YHR030C, strain SLT2, active compounds read low 0.997 and 1.01 | locus YHR079C, strain IRE1 (second series), active compounds read low 0.966 | locus YHR079C, strain IRE1, active compounds read low 1.04 | locus YHR094C, strain hxt1, active compounds read low 0.995 | locus YHR129C, strain ARP1, active compounds read low 1 | locus YHR142W, strain chs7, active compounds read low 0.991 | locus YHR200W, strain rpn10, active compounds read low 0.979 | locus YIL066C, strain RNR3, active compounds read low 1.02 | locus YIL073C, strain SPO22, active compounds read low 0.947 | locus YIL125W, strain kgd1, active compounds read low 0.987 | locus YIR030C, strain dcg1, active compounds read low 0.992 | locus YJL092W, strain hpr5, active compounds read low 1 | locus YJL095W, strain BCK1 (second series), active compounds read low 1 | locus YJL095W, strain BCK1, active compounds read low 1.07 and 1.01 | locus YJL115W, strain asf1, active compounds read low 0.998 | locus YJL129C, strain trk1, active compounds read low 1 | locus YJL134W, strain LCB3, active compounds read low 0.999 | locus YJL154C, strain vps35, active compounds read low 0.997 | locus YJL164C, strain tpk1, active compounds read low 1 | locus YJL166W, strain qcr8, active compounds read low 0.98 | locus YJL168C, strain set2, active compounds read low 0.984 | locus YJL187C, strain SWE1 (second series), active compounds read low 1.01 | locus YJL187C, strain SWE1, active compounds read low 1.01
